Test results published in PubChem BioAssay (NCI).
Compounds without any hit were thinned out: in the full panel of roughly 83,000, 20% have a hit.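 Compound tested at a single concentration for 48 hours in 96-well plates; a percent growth value below 10 was scored as active.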 A number with no mark means an inactive call. Active and inactive are the calls of the source.

What was measured:
Assay in all cases: NCI-60 one-dose screen, 48 h (100 = growth as untreated, 0 = no growth, -100 = all killed)
Conditions in all cases: 10 µM unless noted
HCT-15 colon = system: HCT-15 colon
HT29 colon = system: HT29 colon
SNB-75 CNS = system: SNB-75 CNS
SNB-19 CNS = system: SNB-19 CNS
U251 CNS = system: U251 CNS
PC-3 prostate = system: PC-3 prostate
UACC-62 melanoma = system: UACC-62 melanoma
LOX IMVI melanoma = system: LOX IMVI melanoma
SK-MEL-28 melanoma = system: SK-MEL-28 melanoma
SK-MEL-5 melanoma = system: SK-MEL-5 melanoma

Row | SMILES | growth (HCT-15 colon) | growth (HT29 colon) | growth (SNB-75 CNS) | growth (SNB-19 CNS) | growth (U251 CNS) | growth (PC-3 prostate) | growth (UACC-62 melanoma) | growth (LOX IMVI melanoma) | growth (SK-MEL-28 melanoma) | growth (SK-MEL-5 melanoma)
1 | O=C(/C=C\c1ccccc1Cl)c1ccccc1 | 89.9% | 92.3% | 86.7% | 94.9% | 79.3% | 93.8% | 89.7% | 82.1% | 110% | 
2 | COc1cc(-c2nn(-c3ccc(NC(=O)c4cc(Cl)cc(Cl)c4)cc3)cc2-c2ccncc2)ccc1Cl | 22.6% | 16.9% | 54% | 87.7% | 55.7% |  | 70.4% |  | 85.5% | 79.4%
3 | Cc1nc(N)sc1C(=O)NCCO | 108% | 112% | 105% | 101% | 106% |  | 93.8% | 104% | 113% | 103%
4 | CC1Cc2cc(F)ccc2-n2cccc21 (configuration not stated) | 95% | 106% | 96.1% | 121% | 102% | 98.2% | 110% | 91.7% | 107% | 
5 | CC(=O)OC1/C=C\CC/C=C\C1 (configuration not stated) | 98% | 109% | 82.6% | 100% | 96.6% | 96.4% | 101% | 106% | 111% | 
6 | CCn1cc(C(=O)O)c(=O)c2cc(F)c(N3CCN(S(=O)(=O)c4ccc(Cl)cc4)CC3)cc21 | 15.7% | 7.87% (active) | 41.8% | 20.6% | 12% | 25.3% | 21.5% |  | 44.6% | 
7 | O=C(Nc1cccc2[nH]c(C(F)(F)F)nc12)c1ccc(F)cc1 | 96.9% | 99.3% | 97.3% | 78.6% | 71.7% |  | 51.6% | 87.8% | 79.7% | 69.5%
8 | Cc1nc(NC(=O)NC2CCCCC2)sc1C(=O)NN | 91.5% | 95.5% | 110% | 102% | 98.5% |  |  | 93.5% | 102% | 106%
9 | CC(=O)Nc1nc(C)c(C(=O)N/N=C/c2cccs2)s1 | 101% | 95% | 72% | 96.8% | 98.6% | 101% | 80.1% | 93.2% | 95.5% | 
10 | COc1cc2c(cc1OC)C(Cc1cc(OC)c(OC)cc1[N+](=O)[O-])=NCC2 | 95.8% | 50.9% | 88.2% | 94.3% | 77.4% | 69.2% |  | 75.1% | 92.7% | 
11 | O=c1oc2ccc3ccccc3c2cc1-c1ccnc2[nH]c(=S)[nH]c(=O)c12 | 105% | 95.3% | 98.9% | 95% | 98.5% | 93% | 88.2% | 93.1% | 105% | 
12 | N#Cc1ccc(NC2c3ccccc3CC2O)cc1 (configuration not stated) | 101% | 110% | 91.5% | 109% | 113% | 98.8% | 99.1% |  | 109% | 
13 | COc1cc(N)c2nccc(C)c2c1OC | 115% | 111% | 103% | 109% | 99.4% | 108% | 93.7% | 96.2% | 115% | 
14 | CCCCCCCCCCCCCCCCCC(=O)Nc1ccc(O)cc1 | 110% | 96.7% | 72% | 118% | 93.4% | 66.6% | 102% | 96.9% | 103% | 
15 | COc1ccc(C2CC(=O)c3c(O)cc(OC4OC(COC5OC(C)C(O)C(O)C5O)C(O)C(O)C4O)cc3O2)cc1O (configuration not stated) | 101% | 102% | 82.1% | 110% | 104% |  | 111% | 107% | 124% | 104%
16 | CCOc1nc(-c2ccccc2)cc2c(O)c(C(=O)N/N=C/c3ccccc3O)[nH]c(=O)c12 | 94% | 110% | 86.3% | 97.2% | 101% | 92.8% | 117% | 101% | 67.4% | 

Row | SMILES | growth (HCT-15 colon) | growth (HT29 colon) | growth (SNB-75 CNS) | growth (SNB-19 CNS) | growth (U251 CNS) | growth (PC-3 prostate) | growth (UACC-62 melanoma) | growth (LOX IMVI melanoma) | growth (SK-MEL-28 melanoma) | growth (SK-MEL-5 melanoma)
17 | CCCCCCNC(=O)Oc1ccc(/C(=C(/C)Cc2ccc(OC)cc2)c2ccc(OCCN(C)C)cc2)cc1 | 1.78% (active) | -7.26% (active) | 50.5% | 78.8% | 23.4% | 56.3% | 40.5% |  | 68.6% | 
18 | O=C1c2cc([N+](=O)[O-])ccc2-c2cc(Cl)c(NC(=O)C(F)(F)F)cc21 | 95.4% | 108% | 91.1% | 106% | 110% | 94.8% | 101% |  | 106% | 
19 | Cc1nnc(-c2cc3c(ccc4ccccc43)oc2=O)c2cn(-c3ccc(Cl)cc3)nc12 | 87.4% | 95.4% | 82.4% | 96.4% | 87.1% | 88.6% | 90.9% | 79.9% | 118% | 
20 | C=CC1CN2CCC1CC2C(O)c1ccnc2ccc(OC)cc12 (configuration not stated) | 104% | 98.6% | 78.2% | 96.1% | 103% |  | 100% | 93.3% | 115% | 97.9%
21 | CN(CCC#N)c1ccc(/C=C(\C#N)c2cccc(C(F)(F)F)c2)cc1 | 39.9% | 23.5% | 90.1% | 79% |  | 61.1% |  | 63.2% | 71.9% | 57.8%
22 | COc1nc(OC)nc(-c2cc(-c3cc(OC)c(OC)c(OC)c3)no2)n1 | 103% | 100% | 97.2% | 96.9% |  | 86.3% | 97.6% | 104% | 115% | 88.2%
23 | N=C(N)c1ccc(-c2ccc(-c3ccc(Cl)cc3)s2)s1 | -84.8% (active) | -33.3% (active) | -96.4% (active) | -81.8% (active) |  | -91% (active) | -31.2% (active) | -89.4% (active) | -87.8% (active) | 2.66% (active)
24 | CCOC(=O)c1cc(C(=O)c2ccc(Br)cc2)n2cc(C)cc(C)c12 | 95.5% | 82.3% | 82.8% | 87% |  | 84.1% | 89.3% | 92.3% | 98.5% | 96.2%
25 | COc1cc2ncnc(-n3ncc4cc(NC(=O)Nc5ccc(Cl)c(C)c5)ccc43)c2cc1OC | 103% | 73.6% | 82.7% | 109% |  | 65.6% | 88.9% | 98% | 80.5% | 88%
26 | COc1cc2ncnc(Nc3ccc4c(cnn4C(=O)Nc4ccccc4)c3)c2cc1OC | 83.2% | 51.1% | 114% | 95.4% |  | 98.9% | 114% | 93.2% | 77.3% | 90.9%
27 | O=C(/C=C/c1cccc(O)c1)c1cccc(-n2cc(-c3ccc(Cl)cc3)[nH]c2=O)c1 | -22.9% (active) | -10.1% (active) | 0.636% (active) | -10.6% (active) | -87.9% (active) |  |  |  | -86.4% (active) | -0.458% (active)
28 | Cc1ccc(C(=O)C(Br)C(Br)c2ccccc2)cc1 (configuration not stated) | 80.3% | 101% | 82.9% |  | 82.7% | 108% | 94.7% | 66.6% | 101% | 94.3%
29 | COc1cc(-c2cc3cnccc3c3nc(N)c4ccncc4c23)cc(OC)c1OC | 38.5% | 47.6% | -2.5% (active) | 53.3% |  | 37.3% | 41.6% | 36.1% | 75.3% | 44.6%
30 | COC(=O)c1c[n+]([O-])ccc1OC | 103% | 107% | 96.6% | 101% |  | 99.5% | 101% | 104% | 91.4% | 
31 | COc1cc2ncnc(-n3ncc4cc(NC(=O)Nc5ccccc5)ccc43)c2cc1OC | 21% | 29.1% | -12.4% (active) | 44.7% |  | -18.4% (active) | 23.9% | 1.66% (active) | -15.1% (active) | 40.2%
32 | CCOC(=O)c1c(C)oc2ncnc(Nc3ccc(NC(=O)Nc4cccc(Cl)c4)cc3)c12 | 59% | 37.1% | 70.6% | 84.7% |  | 41.2% | 69.1% | 64.1% | 61.8% | 53%
